Measurements as given in the supplement of paper PMC10720658.
Structures can show the parent of a compound that is named as a salt. ± gives the standard deviation of the averaged measurements.

Tested on: AEK1 (Tb927.3.2440)
Assay: percent reduction in TR-FRET probe signal relative to DMSO control; higher = stronger displacement of ATP-site probe (binding)
Details: 1 µM; incubation time 1 h

Compound	percent reduction in TR-FRET probe signal
NC(=O)c1ccc(-c2nc(-c3ccc4c(c3)OCCO4)c(-c3ccccn3)[nH]2)cc1	-1.5 ± 7.3%
COc1cc(OC)c(/C=C/S(=O)(=O)Cc2ccc(OC)c(NCC(=O)[O-])c2)c(OC)c1.[Na+]	-3.78 ± 11%
Cc1ccc(Nc2nccc(N(C)c3ccc4c(C)n(C)nc4c3)n2)cc1S(N)(=O)=O [Pazopanib HCl]	3.07 ± 12%
O=C(Nc1cccnc1)c1cc(-c2ccnc(F)c2)ccc1OCc1ccccc1	-0.16 ± 3.2%
C[C@@H](Oc1cc(-n2cnc3ccc(CN4CCN(C)CC4)cc32)sc1C(N)=O)c1ccccc1C(F)(F)F	2.7 ± 0.28%
CCCCCCCCCCCCCCCCCCOP(=O)([O-])OC1CC[N+](C)(C)CC1 [Perifosine (KRX-0401)]	-18.1 ± 6.6%
Cc1c(F)cc(C(=O)NC2CC2)cc1-c1ccc(C(=O)NCC(C)(C)C)cn1	-10 ± 9.6%
O=C(NCc1cccc(O)c1)Nc1nc(-c2ccncc2)cs1	-10 ± 8.6%
Cc1cc(C)c(/C=C2\C(=O)Nc3ccccc32)[nH]1 [Semaxanib (SU5416)]	2.37 ± 8.9%
Cn1cnc(N)c2ncnc1-2 [3-Methyladenine (3-MA)]	-2.13 ± 5.3%
COc1nccc(-c2c(-c3ccc(F)cc3)ncn2[C@H]2CC[C@H](O)CC2)n1	-2.94 ± 9.9%
OCCn1cc(-c2cnc3nnn(Cc4ccc5ncccc5c4)c3n2)cn1	-2.19 ± 3.1%
Cc1cn(-c2cc(NC(=O)c3ccc(C)c(Nc4nccc(-c5cccnc5)n4)c3)cc(C(F)(F)F)c2)cn1 [Nilotinib (AMN-107)]	17.5 ± 28%
